Values joined by “and” are separate entries in the source; they are usually repeats but may differ in a detail not shown here. Equal values may be shown once. About 83,000 compounds went through this panel and 20% of them were active in at least one assay; those are over-represented in the sample as a whole.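 Negative percent growth values reflect cell death: -40 means 40% of the cells present at the start died, and -100 means all died.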 Active and inactive are the calls of the source. How the source made its calls: active means growth percent below 10; inactive means the rest.
Assays:
Test in all cases: NCI-60 one-dose screen, 48 h (100 = growth as untreated, 0 = no growth, -100 = all killed)
Details in all cases: 10 µM unless noted
SR leukemia = tested on: SR leukemia
RPMI-8226 leukemia = tested on: RPMI-8226 leukemia
OVCAR-8 ovarian = tested on: OVCAR-8 ovarian
OVCAR-5 ovarian = tested on: OVCAR-5 ovarian
OVCAR-4 ovarian = tested on: OVCAR-4 ovarian
SK-OV-3 ovarian = tested on: SK-OV-3 ovarian
IGROV1 ovarian = tested on: IGROV1 ovarian
HS 578T breast = tested on: HS 578T breast
NCI/ADR-RES ovarian = tested on: NCI/ADR-RES ovarian
OVCAR-3 ovarian = tested on: OVCAR-3 ovarian

Measured: growth

C=C1C(=O)O[C@H]2[C@H]1CC/C(COC(=O)NCCCCNC(=O)OC/C1=C/CC[C@@]3(C)O[C@H]3[C@H]3OC(=O)C(=C)[C@@H]3CC1)=C\CC[C@@]1(C)O[C@@H]21
inactive: OVCAR-8 ovarian 12.5% | OVCAR-4 ovarian 31.1% | SK-OV-3 ovarian 94.2% | IGROV1 ovarian 48.9% | HS 578T breast 70.5% | NCI/ADR-RES ovarian 99.5%
active: SR leukemia -1.79% | RPMI-8226 leukemia -28.3% | OVCAR-5 ovarian 4.4%

CN(C)CCCn1c2c(c3ccc(N4CCNCC4)cc3c1=O)C(=O)c1ccccc1-2
active: SR leukemia -16.4% | RPMI-8226 leukemia -32.4% | OVCAR-8 ovarian -8.9% | OVCAR-4 ovarian -22.9% | SK-OV-3 ovarian 6.3% | IGROV1 ovarian 5.77% | NCI/ADR-RES ovarian -13.8%
inactive: OVCAR-5 ovarian 16.5% | HS 578T breast 49.1%

CCCCCCCC/C=C\CCCCCCCCOc1ccccc1CC(=O)NCC[N+]1(C)CCOCC1
inactive: SR leukemia 30% | RPMI-8226 leukemia 77.7% | OVCAR-8 ovarian 78.1% | OVCAR-5 ovarian 42.7% | OVCAR-4 ovarian 102% | SK-OV-3 ovarian 75.3% | IGROV1 ovarian 25.2% | HS 578T breast 92.9% | NCI/ADR-RES ovarian 97.9%

CCCCCCCCCCCCCCCCCCn1cc(COc2ccc(C=O)cc2)nn1
inactive: SR leukemia 85.6% | RPMI-8226 leukemia 95.3% | OVCAR-8 ovarian 102% | OVCAR-5 ovarian 120% | OVCAR-4 ovarian 103% | SK-OV-3 ovarian 91.3% | IGROV1 ovarian 103% | OVCAR-3 ovarian 96.8% | HS 578T breast 110% | NCI/ADR-RES ovarian 96.4%

N#CC1=C(N)Oc2c(sc3c(Br)cccc23)C1c1ccccn1 (stereo not given)
inactive: SR leukemia 12.7% | RPMI-8226 leukemia 30% | OVCAR-8 ovarian 53.8% | OVCAR-5 ovarian 72% | OVCAR-4 ovarian 88.6% | SK-OV-3 ovarian 27.2% | IGROV1 ovarian 43.1% | OVCAR-3 ovarian 14.3% | HS 578T breast 45.5% | NCI/ADR-RES ovarian 14.6%

CCc1c2c(nc3ccc(OCc4ccc(B5OC(C)(C)C(C)(C)O5)cc4)cc13)-c1cc3c(c(=O)n1C2)COC(=O)[C@]3(O)CC
active: SK-OV-3 ovarian -1.58% | NCI/ADR-RES ovarian 0.929%
inactive: SR leukemia 11.8% | RPMI-8226 leukemia 10.4% | OVCAR-8 ovarian 10.6% | OVCAR-5 ovarian 10% | OVCAR-4 ovarian 23.7% | IGROV1 ovarian 12.8% | HS 578T breast 38.4%

N=C(N)c1ccc(-c2ccc(-c3ccc(F)cc3)s2)nc1
inactive: OVCAR-8 ovarian 68.9% | OVCAR-5 ovarian 77.6% | OVCAR-4 ovarian 79.7% | SK-OV-3 ovarian 86.3% | IGROV1 ovarian 65.7% | HS 578T breast 84.2% | NCI/ADR-RES ovarian 93.5%
active: SR leukemia 3.85% | RPMI-8226 leukemia 5.51%

O=C(Nc1ccc2ccccc2c1)c1cc2ccccc2cc1O
inactive: SR leukemia 82% | RPMI-8226 leukemia 49.9% | OVCAR-8 ovarian 102% | OVCAR-5 ovarian 98.8% | OVCAR-4 ovarian 82.9% | SK-OV-3 ovarian 94.3% | IGROV1 ovarian 59.8% | HS 578T breast 105% | NCI/ADR-RES ovarian 87.6%

COc1ccc(C/C(C)=C(\c2ccc(O)cc2)c2ccc(OCCCN(C)C)cc2)cc1
inactive: SR leukemia 59.7% | RPMI-8226 leukemia 86.8% | OVCAR-8 ovarian 89.5% | OVCAR-5 ovarian 102% | OVCAR-4 ovarian 92.6% | SK-OV-3 ovarian 101% | IGROV1 ovarian 102% | HS 578T breast 89% | NCI/ADR-RES ovarian 98.5%

C=C[C@]1(C)C=C2CC[C@@H]3C(C)(C)C(=O)CC[C@@]3(C)[C@@H]2CC1
inactive: SR leukemia 102% | RPMI-8226 leukemia 98.3% | OVCAR-8 ovarian 103% | OVCAR-5 ovarian 111% | OVCAR-4 ovarian 102% | SK-OV-3 ovarian 111% | IGROV1 ovarian 11.3% | HS 578T breast 104% | NCI/ADR-RES ovarian 110%

CCOC(=O)N(O)c1ccc(/C=C/c2ccccc2)cc1
active: IGROV1 ovarian 8.91% and 1.54%
inactive: SR leukemia 66.7% | RPMI-8226 leukemia 62.2% and 49.3% | OVCAR-8 ovarian 76.7% and 37.1% | OVCAR-4 ovarian 55.8% and 43.5% | SK-OV-3 ovarian 94.1% and 92.6% | OVCAR-3 ovarian 34% and 28% | HS 578T breast 94.4% and 112% | NCI/ADR-RES ovarian 74.7% and 63.2%
18.9% (inactive) and 3.82% (active): OVCAR-5 ovarian

CCCCCCCCCCCCCCCC[N+](C)(C)CCN(Cc1ccc(OC)cc1)c1ncccn1
-45.2% (active) and 56.8% (inactive): SR leukemia
inactive: RPMI-8226 leukemia 27.2% | SK-OV-3 ovarian 14.6% and 67.4% | NCI/ADR-RES ovarian 72.2% and 105%
-72.9% (active) and 84.5% (inactive): HS 578T breast
-37% (active) and 67.2% (inactive): OVCAR-5 ovarian
active: IGROV1 ovarian -70.4%
-8.05% (active) and 31.3% (inactive): OVCAR-4 ovarian
-72.8% (active) and 56.4% (inactive): OVCAR-8 ovarian

Cc1ccc(Cc2cnc(NC(=O)c3cc(C)oc3C)s2)cc1
inactive: SR leukemia 29.7% | RPMI-8226 leukemia 73.6% | OVCAR-8 ovarian 87.7% | OVCAR-5 ovarian 67.6% | OVCAR-4 ovarian 70.2% | SK-OV-3 ovarian 84.3% | IGROV1 ovarian 62% | HS 578T breast 82.9% | NCI/ADR-RES ovarian 67.4%

COc1ccc(-c2cc(=O)c3c(O)cc(O)cc3o2)cc1
inactive: SR leukemia 59.9% and 69.1% | RPMI-8226 leukemia 87.6% and 87.3% | OVCAR-8 ovarian 103% and 90.2% | OVCAR-5 ovarian 112% and 130% | OVCAR-4 ovarian 118% and 102% | SK-OV-3 ovarian 112% and 135% | IGROV1 ovarian 125% and 113% | OVCAR-3 ovarian 112% and 81% | HS 578T breast 120% and 97% | NCI/ADR-RES ovarian 99.6% and 99.1%

COc1ccc(NC(=O)Nc2ccccc2CNc2nc(Nc3ccc(OCCN4CCCC4)cc3)ncc2Cl)cc1
active: RPMI-8226 leukemia -18.5% | OVCAR-8 ovarian -18.2% | OVCAR-4 ovarian -74.3% | OVCAR-3 ovarian -83.8% | HS 578T breast -67.7% | NCI/ADR-RES ovarian 6.48%
inactive: SR leukemia 11.6% | OVCAR-5 ovarian 21.1% | SK-OV-3 ovarian 58.5% | IGROV1 ovarian 24.3%

CCN(C(=O)N1CCN(c2cc3c(cc2F)c(=O)c(C(=O)O)cn3C2CC2)CC1)c1nc(-c2ccccc2)cs1
inactive: SR leukemia 10% | RPMI-8226 leukemia 12.5% | OVCAR-8 ovarian 30.2% | OVCAR-5 ovarian 35.7% | OVCAR-4 ovarian 55.5% | SK-OV-3 ovarian 63.8% | IGROV1 ovarian 12.5% | OVCAR-3 ovarian 15.9% | HS 578T breast 18.2% | NCI/ADR-RES ovarian 22.4%

CC[C@]1(O)CC2CN(CCc3c([nH]c4ccccc34)C(C(=O)OC)(c3cc4c(cc3OC)N(C=O)[C@H]3[C@@](O)(C(=O)OC)[C@H](OC(C)=O)[C@]5(CC)[C@@H]6C[C@@H]6CN6CC[C@]43[C@@H]65)C2)C1 (stereo not given in full)
active: SK-OV-3 ovarian -17.7% | IGROV1 ovarian 8.34% | OVCAR-3 ovarian -53.6% | HS 578T breast -2.32% | NCI/ADR-RES ovarian -6.57%
inactive: SR leukemia 12.7% | RPMI-8226 leukemia 23.4% | OVCAR-8 ovarian 10.3% | OVCAR-5 ovarian 29.6% | OVCAR-4 ovarian 45.5%

COc1ccc2c(O)c(/C=C3\N=Nc4nc(C)ccc43)oc2c1CC1CCNCC1
active: SR leukemia -27.5%
inactive: RPMI-8226 leukemia 96.7% | OVCAR-8 ovarian 68.4% | OVCAR-5 ovarian 65% | OVCAR-4 ovarian 74.2% | SK-OV-3 ovarian 80.8% | IGROV1 ovarian 60.8% | HS 578T breast 57.9% | NCI/ADR-RES ovarian 104%

COc1ccc(-c2[nH]c3ccccc3c2-c2ccc(OC)cc2)cc1
active: SR leukemia 6.13%
inactive: RPMI-8226 leukemia 24.1% | OVCAR-8 ovarian 86.1% | OVCAR-5 ovarian 62.6% | OVCAR-4 ovarian 61% | SK-OV-3 ovarian 61.7% | IGROV1 ovarian 88.2% | HS 578T breast 49.5% | NCI/ADR-RES ovarian 36.2%

Nc1[nH]nc(Nc2ccccc2)c1-c1nc2ccccc2s1
inactive: SR leukemia 13.6% | RPMI-8226 leukemia 24% | OVCAR-8 ovarian 38.4% | OVCAR-5 ovarian 34.5% | OVCAR-4 ovarian 29.5% | SK-OV-3 ovarian 48.8% | IGROV1 ovarian 28.5% | OVCAR-3 ovarian 25.3% | HS 578T breast 47.2% | NCI/ADR-RES ovarian 30%

CCOC(=O)C(=CCC(C)C)C(=O)OCC
inactive: SR leukemia 119% | RPMI-8226 leukemia 99% | OVCAR-8 ovarian 109% | OVCAR-5 ovarian 95.8% | OVCAR-4 ovarian 95.2% | SK-OV-3 ovarian 98.5% | IGROV1 ovarian 104% | OVCAR-3 ovarian 99.5% | HS 578T breast 98.6% | NCI/ADR-RES ovarian 93.8%

Nc1ccc(-c2nc3ccc4[nH]ncc4c3c3c2CCCC3)cc1F
active: SK-OV-3 ovarian -28.3%
inactive: SR leukemia 10.8% | RPMI-8226 leukemia 27.3% | OVCAR-8 ovarian 32.2% | OVCAR-5 ovarian 56.8% | OVCAR-4 ovarian 50.2% | IGROV1 ovarian 10.9% | HS 578T breast 17.1% | NCI/ADR-RES ovarian 35.6%

N#Cc1ccccc1OCC(=O)Nc1nc2c(s1)COc1ccccc1-2
active: SR leukemia -19.5% | IGROV1 ovarian -3.12%
inactive: RPMI-8226 leukemia 96.8% | OVCAR-8 ovarian 106% | OVCAR-5 ovarian 85.4% | OVCAR-4 ovarian 99.1% | SK-OV-3 ovarian 94.7% | HS 578T breast 99.7% | NCI/ADR-RES ovarian 104%

O=C(Nc1ncc(Cc2cccc(C(F)(F)F)c2)s1)c1ccc2c(c1)OCCO2
inactive: RPMI-8226 leukemia 17.6% | OVCAR-8 ovarian 23.2% | OVCAR-5 ovarian 37.1% | OVCAR-4 ovarian 37.1% | SK-OV-3 ovarian 35.3% | IGROV1 ovarian 23.4% | HS 578T breast 21.4%
active: SR leukemia 6.85% | NCI/ADR-RES ovarian 7.71%

From PubChem BioAssay (NCI)
